The whole screen tested about 400,000 compounds, of which about 13,000 (3.2%) were called active. Another 18% or so got no clear call; they are omitted. Calls come from the whole dose curve; as a rule, active = well fitted cell-killing curve with a large enough effect; inconclusive = small, poorly fitted or top-dose-only effect, or effect the other way; inactive = flat fitted curve, though single readings scatter. Shown is part of a subset that was picked to be rich in actives.
Assay: qHTS assay for MDR1-selective chemotherapeutics: Primary screen using the drug-selected MDR subline cells KB-V1; note: nearly all actives have a fitted effect of over 60% in size
Details: KB-V1 MDR cells viability, CellTiter-Glo, 72 h; series mostly up to 46.1 µM; activity change, negative = cytotoxicity: at the top concentration
Description: A prime difficulty in effectively treating cancer is the development of cellular resistance to multiple structurally unrelated anticancer drugs, a phenomenon known as multidrug resistance (MDR). […] Numerous strategies to overcome P-gp-mediated MDR have been explored, including the design of drugs that evade recognition and efflux, and development of inhibitors to block efflux and restore drug accumulation. […] An alternative approach is to exploit resistance by identifying drugs that target MDR cells over the non-resistant parental cells from which they were selected. […] The development of MDR1-selective agents represents a new strategy for resolving multidrug resistance, as it remains a long-standing clinical challenge for cancer chemotherapy.
Our goal is to identify compounds that selectively kill P-gp-expressing MDR cells. We will identify MDR1-selective compounds by comparing toxicity of compounds in the screening library against parental, drug-naive (KB-3-1) adenocarcinoma cells as well as their drug-selected MDR sub-line (KB-V1). The differential toxicity of compounds against these two cell lines will be used to identify MDR1-selective compounds, whose cytotoxicity is potentiated, rather than diminished, by P-gp expression. This assay will be utilized to conduct a quantitative high-throughput screen (qHTS) in collaboration with the NIH Chemical Genomics Center to identify selective agents, and probe hits arising from the screen will be validated using secondary assays and characterized through a well-established follow-up research program. This screen was run against the entire NCGC library collection of about 400,000 compounds.
NIH Molecular Libraries Probe Production Network [MLPCN]
NIH Chemical Genomics Center [NCGC]
PI: Michael Gottesman, National Cancer Institute, NIH
Briefly, 5 microL of media containing either KB-V1 cells (columns 1-2, 4-48) are dispensed into Greiner white, treated solid-bottom 1536-well assay plates (media-only control is added to column 3). Compounds are then transferred via Kalypsys pin tool equipped with 1536-pin array (10 nL slotted pins, V&P Scientific, San Diego, CA). Following addition of compound, the plates are incubated at 37 degrees C for 72 hours. CellTiter-Glo (2.5 µL/well) is then added, and the plates are read in a ViewLux reader (Perkin-Elmer, clear luminescence filter, 1 second exposure, 1x binning) following a 10 minute incubation. All cells are dispensed in DMEM phenol-red free media containing 10% FBS.
Library plates were screened starting from the lowest and proceeding to the highest concentration. Vehicle-only plates, with DMSO being pin-transferred to columns 5-48, will be inserted uniformly at the beginning and the end of each library in order to monitor and record any shifts in the background, which can be affected by reagent dispensers or loss in enzyme activity over time. Screening data will be corrected, normalized, and concentration-effect relationships will be derived by using publicly-available NCGC, NCATS curve fitting algorithms (http://ncgc.nih.gov/pub/openhts).
% is set by controls: 0 for no effect and ±100 for the full control effect; potency is the fitted concentration of half-maximal effect.

| SMILES | Potency | activity change, negative = cytotoxicity |
| --- | --- | --- |
| C/C(=N/O)c1ccc2ccc3ccccc3c2c1 | 3.26 µM (active) | – |
| CC(Cc1ccccc1)NC=O (stereo not drawn) | – | 15.5% (inactive) |
| COC(=O)C(O)(c1ccc(NC(=O)c2ccco2)c(OC)c1)C(F)(F)F (stereo not drawn) | – | -1.11% (inactive) |
| Nc1ccc(Cc2ccc(N)c(Cl)c2)cc1Cl | – | -0.293% (inactive) |
| Cc1c(Oc2cc(NN3CCCCC3)c([N+](=O)[O-])cc2[N+](=O)[O-])cccc1[N+](=O)[O-] | – | 0.977% (inactive) |
| COC(=O)C1=C(c2ccccc2OCc2ccccc2)C[C@@H]2CC[C@H]1N2C(=O)NCc1ccc(OC)cc1 | – | -16% (inactive) |
| Cc1ccc(S(=O)(=O)N(C)c2ccc(C(=O)NCC3(N(C)C)CCCCC3)cc2)cc1 | – | -25.2% (inactive) |
| C[C@]12CCCCC1=CC(=O)C1C2CC[C@@]2(C)C1C[C@@H](F)[C@@H]2O (stereo partly drawn) | – | -14.1% (inactive) |
| Cc1cc(C)c2c(c1)NP(=S)(c1ccccc1)N2 (stereo not drawn) | – | -13.5% (inactive) |
| COC(=O)C1=C(c2ccc(F)cc2OCc2ccccc2)C[C@@H]2CC[C@H]1N2C(=O)NCc1ccc(OC)c(OC)c1 | – | -0.539% (inactive) |
| CC1CCCN1CCC(C(N)=O)(c1ccccc1)c1ccccc1 (stereo not drawn) | – | -4.22% (inactive) |
| CCOC(=O)CNC(=O)N1Cc2cc(N3CCCCC3)ccc2-n2nncc2C1 | – | 1.87% (inactive) |
| COC(=O)[C@@H]1C(OC(=O)c2ccccc2)CC2CCC1N2C (stereo partly drawn) | – | 8.91% (inactive) |
| O=C(O)c1cc[c]([Sb](=[O])([OH])[OH])cc1[N+](=O)[O-] | – | 19.3% (inactive) |
| Oc1cc2c(cc1CN1CCN(c3ccccc3)CC1)OCO2 | – | 6.2% (inactive) |
| CC(=O)NC(=O)NC(C)Cc1ccccc1 (stereo not drawn) | – | 13.9% (inactive) |
| C[C@]12CCC3C(CC[C@H]4[C@H](O)[C@H](O)CC[C@]34C)C1CC[C@@H]2O (stereo partly drawn) | – | 1.98% (inactive) |
| Cn1c(O)c(C(=Nc2ccc(F)cc2)c2ccccc2)c(=O)n(C)c1=O | – | -17.9% (inactive) |
| O=C1NC(=O)C(Cc2ccccc2)C(=O)N1 | – | -4.35% (inactive) |
| CC(C)CN1Cc2cc(N3CCCCC3)ccc2-n2nncc2C1 | – | 15.3% (inactive) |
| CCC1(CC(C)c2ccccc2)C(=O)NC(=O)NC1=O (stereo not drawn) | – | -16.6% (inactive) |

| SMILES | Potency | activity change, negative = cytotoxicity |
| --- | --- | --- |
| Cc1ccc(Cn2nnnc2CN2CCC(n3nnc4ccccc43)CC2)cc1 | 5.8 µM (active) | – |
| COC(=O)C1=C(c2cc3ccccc3s2)C[C@@H]2CC[C@H]1N2C(=O)NCCO | – | 7.44% (inactive) |
| O=C(COC(=O)c1ccccc1)Nc1ccc(Cl)cc1C(=O)c1ccccc1 | – | 9.26% (inactive) |
| CC=C(C)C(=O)OC1CCN2CC=C(COC(=O)C(O)(C(C)OC)C(C)(C)O)C12 (stereo not drawn) | – | -1.56% (inactive) |
| CCOC(=O)C1(c2ccccc2)CCN(CC(O)c2ccc(NC(C)=O)cc2)CC1 (stereo not drawn) | – | -4.21% (inactive) |
| O=c1[nH]c2ccccc2n1C1CCN(C(c2ccccc2)c2nnnn2Cc2ccccc2)CC1 (stereo not drawn) | 18.4 µM (active) | – |
| CN1CCN(C(=S)SCC(=O)Nc2ccc(Cl)cc2C(=O)c2ccccc2)CC1 | 5.17 µM (active) | – |
| O=C(Nc1ccc(Cl)cc1C(=O)c1ccccc1)c1cc(Cl)cc(Cl)c1 | – | 0% (inactive) |
| O=c1[nH]c2ccccc2n1C1CCN(C(c2ccnc3ccccc23)c2nnnn2Cc2ccccc2)CC1 (stereo not drawn) | inactive | – |
| ClC(Cl)(Cl)c1ccccc1 | – | 15.8% (inactive) |
| COC(=O)C1=C(c2ccc(F)cc2OCc2ccccc2)C[C@@H]2CC[C@H]1N2C(=O)NCc1ccc(C(C)(C)C)cc1 | – | -15.8% (inactive) |
| C/C(CCc1c[nH]c2ccccc12)=N\O | – | 2.16% (inactive) |
| N[C@@H](Cc1c[nH]c2ccccc12)c1nnc(SCc2c(F)cccc2Cl)o1 | 18.4 µM (active) | – |
| C[C@]12CC[C@H](O)C[C@H]1CC[C@@H]1C2CC[C@]2(C)[C@@H](C3=CC(=O)OC3)[C@@H](O)C[C@]12O (stereo partly drawn) | 6.51 µM (active) | – |
| COc1ccc(C2C=C(C)Oc3c2c(=O)oc2ccccc32)cc1OC (stereo not drawn) | – | -20.1% (inactive) |
| Fc1ccc(C2N3CCCN23)cc1 (stereo not drawn) | – | 11.6% (inactive) |
| COc1ccc(-n2nnnc2C(c2cccc3ccccc23)N2CCC(n3c(=O)[nH]c4ccccc43)CC2)cc1 (stereo not drawn) | – | -22.8% (inactive) |
| O=C(CN1CCCCC1)Nc1ccc(Br)cc1C(=O)c1ccccc1Cl | – | -7.61% (inactive) |
| COC(=O)C1=C(c2ccc(F)cc2OCc2ccccc2)C[C@@H]2CC[C@H]1N2C(=O)NCc1ccc2[nH]ccc2c1 | – | -20.5% (inactive) |
| COC(=O)C1=C(c2ccc(OCc3ccccc3)cc2)C[C@@H]2CC[C@H]1N2C(=O)NCc1cccc(F)c1 | 7.31 µM (active) | – |
| c1ccc2c(c1)[I+]c1ccccc1-2 | 16.4 µM (active) | – |

| SMILES | Potency | activity change, negative = cytotoxicity |
| --- | --- | --- |
| C[C@H]1CN([C@@H](C)CO)C(=O)CCCn2nncc2CO[C@H]1CN(C)C(=O)Oc1cccc2ccccc12 | – | 0.932% (inactive) |
| C[C@]12CCC3C(CC[C@H]4C[C@@H](O)CC[C@]34C)C1CC[C@@H]2O (stereo partly drawn) | – | 1.24% (inactive) |
| O=C(NC1CCCCC1)N1Cc2cc(N3CCCCC3)ccc2-n2nncc2C1 | – | 7% (inactive) |
| O=C1NC(=O)C(CCc2ccccn2)(Cc2cccc(Cl)c2Cl)C(=O)N1c1ccc(Br)cc1 (stereo not drawn) | 7.31 µM (active) | – |
| COC(=O)C1=C(c2ccccc2)C[C@@H]2CC[C@H]1N2C(=O)NCc1ccco1 | – | 8.16% (inactive) |
| CCCCCn1c(=O)c(C(=O)Nc2c(C)n(C)n(-c3ccccc3)c2=O)c(O)c2ccccc21 | 2.06 µM (active) | – |
| CC1(C)Cc2c(C#N)c(N3CCNCC3)nc(-c3ccco3)c2CS1 | – | -29.5% (inactive) |
| CCOC(=O)c1c(-c2ccccc2)oc2ccc(OC(=O)N(C)C)cc12 | 16.4 µM (active) | – |
| Cn1cc(C(=O)OCC(=O)N2CCCC2)c2ccccc21 | 23.1 µM (active) | – |
| CC1CNCCN1c1ccc(Cl)cc1 (stereo not drawn) | – | -17.4% (inactive) |
| O=[N+]([O-])c1cnc2ccc3ccccc3c2c1 | – | 3.87% (inactive) |
| O=C(O)/C=C/c1ccc2c(c1)OCO2 | – | -4.19% (inactive) |
| CCCCCn1c(=O)c(C(=O)NCc2ccccc2)c(O)c2ccccc21 | – | -27.1% (inactive) |
| C=C(C)C1(CCCC)C(=O)NC(=S)NC1=O | – | 2.18% (inactive) |
| COC(=O)N1C(c2ccccc2)C1c1ccccc1 (stereo not drawn) | – | 9.07% (inactive) |
| CC(c1ccccc1)(c1ccccc1)c1ccncc1 | – | -22.6% (inactive) |
| Cc1ccc(C(C)C)c(OCC(=O)N2CCN(CC(=O)N3CCOCC3)CC2)c1 | – | 25.3% (inactive) |
| Cc1ncoc1C(=O)NCC1=C(c2cccc3ccccc23)C[C@@H]2CC[C@H]1N2Cc1ccco1 | – | 0.247% (inactive) |
| C[N+]1(C)CCOC(O)(c2ccc(-c3ccc(C4(O)C[N+](C)(C)CCO4)cc3)cc2)C1 (stereo not drawn) | – | 19.4% (inactive) |
| COC(=O)C1=C(c2ccc(F)cc2OCc2ccccc2)C[C@@H]2CC[C@H]1N2C(=O)NCc1ccc(Cl)cc1 | – | -28% (inactive) |
| CCCCn1c(=O)c(C(=O)Nc2ccccc2Cl)c(O)c2ccccc21 | – | 6.12% (inactive) |

From PubChem BioAssay AID1347076 (National Center for Advancing Translational Sciences (NCATS), 2019)
